This is part of a sample that, as a whole, favours compounds with a hit. Of some 83,000 tested, about 20% had one in any assay.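 Treatment: one concentration, 48 hours, 96-well format. Scoring: percent growth, with anything below 10 considered active.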 Unmarked numbers belong to inactive results. The source made the active and inactive calls.

In the experiment the test system is SF-268 CNS. The experiment can be described thus: NCI-60 one-dose screen, 48 h (100 = growth as untreated, 0 = no growth, -100 = all killed). The conditions noted are these: 10 µM unless noted.
Regarding `CC(=O)O[C@H]1CC[C@@]2(C)C(=CC[C@H]3[C@@H]4C[C@@H](N5CC5)[C@H](C(C)=O)[C@@]4(C)CC[C@@H]32)C1`, the growth was 93.2%.

For the compound `CC(=O)O[C@H]1C(=O)[C@@]2(C)[C@H]([C@H](OC(=O)c3ccccc3)[C@]3(O)C[C@H](OC(=O)[C@H](OC(=O)OC[C@H]4COC(C)(C)O4)[C@@H](NC(=O)c4ccccc4)c4ccccc4)C(C)=C1C3(C)C)[C@]1(OC(C)=O)CO[C@@H]1C[C@@H]2O`, the growth is 29.7%.

Regarding `COC(=O)N[C@H]1CCc2c(Br)c(OC)c(OC)c(OC)c2-c2ccc(SC)c(=O)cc21`, the growth is 17.7%.

In the case of `CC[C@H](C)[C@H](NC(=O)c1ccccn1)C(=O)N(C)[C@H](C[C@@H](OC(C)=O)c1nc(C(=O)N[C@@H](Cc2ccccc2)C[C@H](C)C(=O)OC)cs1)C(C)C`, the growth was 32.3%. In the case of `Cc1cc(N(CCCl)CCCl)ccc1C=Nc1ccc(-c2csc(Cc3ccccc3)n2)cc1` it was 65.6%. Turning to `COC(=O)[C@]12CCC(C)(C)C[C@H]1[C@H]1C(=O)C[C@@H]3[C@@]4(C)C[C@@]5(CC(C)(C)[C@@H]4CC[C@@]3(C)[C@]1(C)CC2)OO[C@@](C)(C(F)(F)F)O5`, the growth is 93.1%. On to `CN1CCC(c2c[nH]c3ccccc23)C1` (configuration not stated), for which the growth was 111%. As to `CCC[CH2][Sn]([CH2]CCC)([CH2]CCC)[O]c1ccc(Cl)cc1Cl`, the growth is -91% (active). Regarding `COC(=O)[C@H](C[C@H](Cc1ccccc1)NC(=O)c1csc([C@@H](C[C@H](C(C)C)N(C)C(=O)[C@@H](NC(=O)[C@H]2CCCCN2C)C(C)C)OC(C)=O)n1)NC(=O)OCc1ccccc1`, the growth was 13.1% [8.5 µM].

For `C[n+]1c(/C=C/c2ccc(N(CCCl)CCCl)cc2)sc2ccccc21`, the growth was 57.7%.

Turning to `CC[C@H](C)[C@H](NC(=O)C12C3C4C1C1C2C3C41NC(C)=O)C(=O)N(C)[C@H](C[C@@H](OC(C)=O)c1nc(C(=O)N[C@@H](Cc2ccccc2)C[C@H](C)C(=O)OC)cs1)C(C)C` (some centres not stated), the growth was 27.5%.

Take `CCCCCN(CCCCC)CC(O)c1cc(Cl)ccc1OC` (configuration not stated): the growth is 42.3%. On to `C#Cc1ccc2c(c1)C(c1ccccc1)=NCC(=O)N2C`, for which the growth was 58.8%.

Turning to `CCOC(=O)CCN(C)C1=Nc2ccc(Cl)cc2C(c2ccccc2)=[N+]([O-])C1`, the growth was 99.6%. The figure for `COC(=O)[C@@H](C)C[C@H](Cc1ccccc1)NC(=O)c1csc([C@@H](C[C@H](C(C)C)N(C)C(=O)[C@@H](NC(=O)CN(C)C)C2CC2)OC(C)=O)n1` is 33.3%; for `COc1cc2c(c(OC)c1OC)-c1ccc([O-])c(=O)cc1[C@@H](NC(C)=O)CC2.COc1cc2c(c(OC)c1OC)-c1ccc([O-])c(=O)cc1[C@@H](NC(C)=O)CC2.[Cu+2]` it is 27.1%. Regarding `COc1ccc(/C=C\c2cc(OC)c(OC)c(OC)c2)c(NS(=O)(=O)c2ccc(C)cc2)c1O`, the growth was 19.4%. In the case of `C=C(C)[C@@]12OC3(/C=C/C=C/CCCCC)O[C@@H]1[C@@H]1[C@@H]4O[C@]4(CO)[C@@H](O)[C@]4(O)C(=O)C(C)=C[C@H]4[C@@]1(O3)[C@H](C)[C@H]2OC(=O)c1ccccc1` it was 40.7%; in that of `CC(C)CCC1(CCCl)C(=O)NC(=O)NC1=O`, 109%; in that of `C[C@@]1(CCCCCCCCCc2ccc(O)cc2)C[C@]2(C)OC(=O)C[C@@H]2OO1`, 123%. The figure for `COC(=O)[C@@H](C)C[C@H](Cc1ccccc1)NC(=O)c1nc([C@@H](C[C@H](C(C)C)N(C)C(=O)[C@@H](NC(=O)[C@H]2CCCN2C)C(C)C)OC(C)=O)sc1C` is 30.6%. The figure for `CCOP(=O)(NC[C@H]1O[C@](O)(CO)[C@@H](O)[C@@H]1O)OCC` is 94.4%; for `O=C1CN=C(c2ccc(Cl)cc2)c2sccc2N1` it is 106%; for `COP(=O)(OC)C(O)c1ccc(Cl)cc1` (configuration not stated) it is 94.6%. As to `CNC(=O)Oc1ccc(N(C)C)cc1C(C)C`, the growth is 101%. Regarding `CO[C@H](C(=O)O)[C@@H]1Cc2cc3cc(OC4CC(OC5CC(O)C(O)C(C)O5)C(O)C(C)O4)c(C)c(O)c3c(O)c2C(=O)[C@H]1OC1CC(OC2CC(OC3CC(C)(O)C(O)C(C)O3)C(O)C(C)O2)C(O)C(C)O1` (some centres not stated), the growth was 29.3%. As to `CCOC(=O)N[C@H]1CCc2c(Br)c(OC)c(OC)c(OC)c2-c2ccc(SC)c(=O)cc21`, the growth was 17.5%.
